This note sets out measurements from the supplement of paper PMC12494721.

SMILES strings stand for the structures. Structures can show the parent of a compound that is named as a salt.

One test relates to Clostridium sporogenes DSM 1664. The experiment in a line: growth (OD595) fold change vs plate DMSO controls (fold change (ratio)); higher = more growth. The conditions noted are these: incubation time: 27 h, anaerobic, 37 °C. The gist of the method: (§1)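 To obtain OD, 595 nm absorbance readings were blank-subtracted, corrected for compound background using 20 µM compound solutions in water, and multiplied by a calibration factor of 5. They came from 96-well mGAM cultures grown anaerobically for 27 h at 37 °C and shaken before reading. Growth is the fold change relative to the median of plate DMSO controls. Two biological replicates were averaged, and fold changes above 1.5 were set to NA.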
As for `O=C1NS(=O)(=O)c2ccccc21` [Saccharin] (50 µM), the growth is 0.975. Still for that read-out and setting: next, `O=C(O)CCCC[C@@H]1SC[C@@H]2NC(=O)N[C@@H]21` [Biotin] (20 µM): 1.02. As to `CC(C)(C(=O)O)c1ccc(C(O)CCCN2CCC(C(O)(c3ccccc3)c3ccccc3)CC2)cc1` (configuration not stated) [Fexofenadine hydrochloride] (20 µM), the growth was 1.1. Still for that read-out and setting: the value for `CC(C)[C@H]1CC[C@H](C(=O)N[C@H](Cc2ccccc2)C(=O)O)CC1` [Nateglinide] (20 µM) was 1.11. The same measure, in the same setting: the value for `COc1ccc(CNc2nc(N3CCC[C@H]3CO)ncc2C(=O)NCc2ncccn2)cc1Cl` [Avanafil] (20 µM) was 0.96; that for `C#CCN(C)CCCOc1ccc(Cl)cc1Cl` [Clorgyline hydrochloride] (20 µM) was 1.02; that for `Cc1cc(-c2ccccc2)nnc1NCCN1CCOCC1` [Minaprine dihydrochloride] (20 µM) was 1.21. The same measure, in the same setting: next, `c1ccc(CNc2ncnc3nc[nH]c23)cc1` [Aminopurine, 6-benzyl] (20 µM): 1.09; `COc1cccc(N(C)C(=S)Oc2ccc3c(c2)CCCC3)n1` [Liranaftate] (20 µM): 1.1. As for `C=CCOc1ccccc1OCC(O)CNC(C)C` (configuration not stated) [Oxprenolol hydrochloride] (20 µM), the growth was found to be 0.929. Same read-out and setting: next, `C[C@@H](O[C@H]1OCCN(Cc2n[nH]c(=O)[nH]2)[C@H]1c1ccc(F)cc1)c1cc(C(F)(F)F)cc(C(F)(F)F)c1` [Aprepitant] (20 µM): 1.21; `CCOc1ccc(Cc2nccc3cc(OCC)c(OCC)cc23)cc1OCC` [Ethaverine hydrochloride] (20 µM): 0.848. Still for that read-out and setting: next, `O=C(CCCCC(=O)Nc1c(I)cc(I)c(C(=O)O)c1I)Nc1c(I)cc(I)c(C(=O)O)c1I` [Iodipamide] (20 µM): 0.854; `NC(=O)c1cnccn1` [Pyrazinamide] (20 µM): 0.992; `CCN(CC)CCOC(=O)c1ccc(N)cc1` [Procaine hydrochloride] (20 µM): 0.834. Same read-out and setting: the value for `CCCCC(CC)CNC(=N)NC(=N)NCCCCCCNC(=N)NC(=N)NCC(CC)CCCC` (configuration not stated) [Alexidine dihydrochloride] (20 µM) was 0.294. Regarding `Cc1onc(-c2ccccc2)c1C(=O)N[C@@H]1C(=O)N2[C@@H]1SC(C)(C)[C@@H]2C(=O)O` [Oxacillin sodium] (20 µM), the growth worked out at 0. Same read-out and setting: next, `CC(=O)N[C@@H](CC(C)C)C(=O)O` [N-Acetyl-L-leucine] (20 µM): 1.1. Same read-out and setting: next, `CC(C)CN(C[C@@H](O)[C@H](Cc1ccccc1)NC(=O)O[C@H]1CO[C@H]2OCC[C@H]21)S(=O)(=O)c1ccc(N)cc1` [Darunavir] (20 µM): 1.14; `CN1CCc2cccc3c2[C@H]1Cc1ccc(O)c(O)c1-3` [R(-) Apomorphine hydrochloride hemihydrate] (20 µM): 1.05; `CC(=O)OCC(=O)[C@@]1(O)[C@H](C)C[C@H]2[C@@H]3CCC4=CC(=O)C=C[C@]4(C)[C@@]3(F)[C@@H](O)C[C@@]21C` [Dexamethasone acetate] (20 µM): 1.05. The same measure, in the same setting: the value for `CN(C)CCC(c1ccc(Br)cc1)c1ccccn1` (configuration not stated) [Brompheniramine maleate] (20 µM) was 0.959; that for `C#C[C@]1(O)CC[C@H]2[C@@H]3CCC4=C(CCC(=O)C4)[C@H]3CC[C@@]21C` [Norethynodrel] (20 µM) was 0.978; that for `CN1CCN(CCCN2c3ccccc3Sc3ccc(S(=O)(=O)N(C)C)cc32)CC1` [Thioproperazine dimesylate] (20 µM) was 0.886. Take `CCN1/C(=C/C=C/C=C/c2sc3ccccc3[n+]2CC)Sc2ccccc21` [Dithiazanine iodide] (20 µM): the growth was 0.625. The same measure, in the same setting: the value for `O=C(O)/C=C/c1ccc(Cn2ccnc2)cc1` [Ozagrel hydrochloride] (20 µM) was 0.923; that for `C=CCOc1ccc(CC(=O)O)cc1Cl` [Alclofenac] (20 µM) was 0.943; that for `CCCCc1nc(Cl)c(CO)n1Cc1ccc(-c2ccccc2-c2nnn[nH]2)cc1` [Losartan] (20 µM) was 1.01.

For another test, the system named is Escherichia coli IAI1. The description is as above. The conditions noted are these: incubation time: 27 h, anaerobic, 37 °C. The gist of the method:
as §1
Take `CC(C)COCC(CN(Cc1ccccc1)c1ccccc1)N1CCCC1` (configuration not stated) [Bepridil hydrochloride] (20 µM): the growth came out at 0.996. Still for that read-out and setting: the value for `C[C@@H]1C[C@H]2[C@@H]3CCC4=CC(=O)C=C[C@]4(C)[C@@]3(Cl)[C@@H](O)C[C@]2(C)[C@@]1(OC(=O)c1ccco1)C(=O)CCl` [Mometasone furoate] (20 µM) was 0.984; that for `c1ccc(-c2ccc(C(c3ccccc3)n3ccnc3)cc2)cc1` (configuration not stated) [Bifonazole] (20 µM) was 1.08. For `Cc1ncc([N+](=O)[O-])n1CC(C)O` (configuration not stated) [Secnidazole] (20 µM), the growth was determined as 1.07. Regarding `CC(=O)[C@H]1CC[C@H]2[C@@H]3C[C@H](C)C4=CC(=O)CC[C@]4(C)[C@H]3[C@@H](O)C[C@]12C` [Medrysone] (20 µM), the growth worked out at 1.03. The same measure, in the same setting: next, `Cc1ccc(C(=O)c2ccc(CC(=O)O)n2C)cc1` [Tolmetin sodium salt dihydrate] (20 µM): 0.976. The same measure, in the same setting: next, `COCCOC(=O)C1=C(C)NC(C)=C(C(=O)OC(C)C)C1c1cccc([N+](=O)[O-])c1` (configuration not stated) [Nimodipine] (20 µM): 0.814; `CCCCCCCCCCCCCCCCCCCCCC(=O)Nc1ccn([C@@H]2O[C@H](CO)[C@@H](O)[C@@H]2O)c(=O)n1` [Enocitabine] (20 µM): 0.973; `CCN(CCCc1ccccc1)CCCc1ccccc1` [Alverine citrate salt] (20 µM): 1.01. On the same count and under the same terms, the value for `CN(C)CCCC1(c2ccc(F)cc2)OCc2cc(C#N)ccc21` (configuration not stated) [Citalopram hydrobromide] (20 µM) was 0.992. On to `O=C1Nc2ccc(Cl)cc2[C@@](C#CC2CC2)(C(F)(F)F)O1` [Efavirenz] (20 µM), for which the growth was determined as 1.01. The same measure, in the same setting: the value for `O=C1NS(=O)(=O)c2ccccc21` [Saccharin] (50 µM) was 1.02.

As to `O=C(O)CCCC[C@@H]1SC[C@@H]2NC(=O)N[C@@H]21` [Biotin] (20 µM), the growth was found to be 0.975. Same read-out and setting: the value for `CC(C)(C(=O)O)c1ccc(C(O)CCCN2CCC(C(O)(c3ccccc3)c3ccccc3)CC2)cc1` (configuration not stated) [Fexofenadine hydrochloride] (20 µM) was 1.02; that for `CC(C)[C@H]1CC[C@H](C(=O)N[C@H](Cc2ccccc2)C(=O)O)CC1` [Nateglinide] (20 µM) was 1.22; that for `COc1ccc(CNc2nc(N3CCC[C@H]3CO)ncc2C(=O)NCc2ncccn2)cc1Cl` [Avanafil] (20 µM) was 0.981. On the same count and under the same terms, the value for `C#CCN(C)CCCOc1ccc(Cl)cc1Cl` [Clorgyline hydrochloride] (20 µM) was 0.993; that for `Cc1cc(-c2ccccc2)nnc1NCCN1CCOCC1` [Minaprine dihydrochloride] (20 µM) was 0.985. On the same count and under the same terms, the value for `c1ccc(CNc2ncnc3nc[nH]c23)cc1` [Aminopurine, 6-benzyl] (20 µM) was 0.978; that for `COc1cccc(N(C)C(=S)Oc2ccc3c(c2)CCCC3)n1` [Liranaftate] (20 µM) was 0.972. For the molecule `C=CCOc1ccccc1OCC(O)CNC(C)C` (configuration not stated) [Oxprenolol hydrochloride] (20 µM), the growth is 0.97. With `C[C@@H](O[C@H]1OCCN(Cc2n[nH]c(=O)[nH]2)[C@H]1c1ccc(F)cc1)c1cc(C(F)(F)F)cc(C(F)(F)F)c1` [Aprepitant] (20 µM), the growth amounted to 0.988. Same read-out and setting: the value for `CCOc1ccc(Cc2nccc3cc(OCC)c(OCC)cc23)cc1OCC` [Ethaverine hydrochloride] (20 µM) was 0.99. In the case of `O=C(CCCCC(=O)Nc1c(I)cc(I)c(C(=O)O)c1I)Nc1c(I)cc(I)c(C(=O)O)c1I` [Iodipamide] (20 µM), the growth is 1.01. Same read-out and setting: the value for `NC(=O)c1cnccn1` [Pyrazinamide] (20 µM) was 1.04.

Consider `CCN(CC)CCOC(=O)c1ccc(N)cc1` [Procaine hydrochloride] (20 µM), for which the growth was 1.24. With `CCCCC(CC)CNC(=N)NC(=N)NCCCCCCNC(=N)NC(=N)NCC(CC)CCCC` (configuration not stated) [Alexidine dihydrochloride] (20 µM), the growth worked out at 0.938. On the same count and under the same terms, next, `Cc1onc(-c2ccccc2)c1C(=O)N[C@@H]1C(=O)N2[C@@H]1SC(C)(C)[C@@H]2C(=O)O` [Oxacillin sodium] (20 µM): 0.994.

Regarding `CC(=O)N[C@@H](CC(C)C)C(=O)O` [N-Acetyl-L-leucine] (20 µM), the growth was found to be 0.831. Turning to `CC(C)CN(C[C@@H](O)[C@H](Cc1ccccc1)NC(=O)O[C@H]1CO[C@H]2OCC[C@H]21)S(=O)(=O)c1ccc(N)cc1` [Darunavir] (20 µM), the growth came out at 1.

With `CN1CCc2cccc3c2[C@H]1Cc1ccc(O)c(O)c1-3` [R(-) Apomorphine hydrochloride hemihydrate] (20 µM), the growth is 1.03.

With `CC(=O)OCC(=O)[C@@]1(O)[C@H](C)C[C@H]2[C@@H]3CCC4=CC(=O)C=C[C@]4(C)[C@@]3(F)[C@@H](O)C[C@@]21C` [Dexamethasone acetate] (20 µM), the growth turned out to be 1.01. Still for that read-out and setting: next, `CN(C)CCC(c1ccc(Br)cc1)c1ccccn1` (configuration not stated) [Brompheniramine maleate] (20 µM): 1.17. Same read-out and setting: the value for `C#C[C@]1(O)CC[C@H]2[C@@H]3CCC4=C(CCC(=O)C4)[C@H]3CC[C@@]21C` [Norethynodrel] (20 µM) was 1.04; that for `CN1CCN(CCCN2c3ccccc3Sc3ccc(S(=O)(=O)N(C)C)cc32)CC1` [Thioproperazine dimesylate] (20 µM) was 0.986; that for `CCN1/C(=C/C=C/C=C/c2sc3ccccc3[n+]2CC)Sc2ccccc21` [Dithiazanine iodide] (20 µM) was 0.879. The same measure, in the same setting: the value for `O=C(O)/C=C/c1ccc(Cn2ccnc2)cc1` [Ozagrel hydrochloride] (20 µM) was 0.982; that for `C=CCOc1ccc(CC(=O)O)cc1Cl` [Alclofenac] (20 µM) was 1.06; that for `CCCCc1nc(Cl)c(CO)n1Cc1ccc(-c2ccccc2-c2nnn[nH]2)cc1` [Losartan] (20 µM) was 0.991.
